# Source: PubChem BioAssay AID652016 (National Center for Advancing Translational Sciences (NCATS), 2013)
# Records with an inconclusive call do not appear. Values without a mark were called inactive. Active and inactive are the calls of the source. Calls follow the shape of the dose curve; as a rule, active = well fitted inhibition curve with a large enough effect; inconclusive = small, poorly fitted or top-dose-only effect; inactive = flat fitted curve, though single readings scatter.
# Target: Luciferin 4-monooxygenase (Photinus pyralis) (UniProt P08659)
# Sequence (P08659 whole entry, looked up): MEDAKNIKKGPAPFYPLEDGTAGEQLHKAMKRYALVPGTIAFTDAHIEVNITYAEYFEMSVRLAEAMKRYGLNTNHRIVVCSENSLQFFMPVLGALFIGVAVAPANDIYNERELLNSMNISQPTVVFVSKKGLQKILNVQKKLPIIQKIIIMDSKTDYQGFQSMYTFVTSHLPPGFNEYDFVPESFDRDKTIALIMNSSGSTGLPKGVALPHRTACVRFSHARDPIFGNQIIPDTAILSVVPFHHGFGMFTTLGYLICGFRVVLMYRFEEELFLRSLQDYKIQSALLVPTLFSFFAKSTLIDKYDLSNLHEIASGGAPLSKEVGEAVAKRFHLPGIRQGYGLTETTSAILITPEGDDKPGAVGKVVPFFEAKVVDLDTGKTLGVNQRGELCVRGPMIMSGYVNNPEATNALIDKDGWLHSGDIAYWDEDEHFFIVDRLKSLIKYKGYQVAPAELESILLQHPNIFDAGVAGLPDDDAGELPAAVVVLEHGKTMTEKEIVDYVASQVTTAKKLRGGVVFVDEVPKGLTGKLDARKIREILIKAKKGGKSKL
# Experiment: qHTS Assay for Inhibitors of Firefly Luciferase from the GSK Published Protein Kinase Inhibitor Set
# Conditions: purified firefly luciferase, luminescence inhibition; series mostly up to 57.5 µM; activity change, negative = inhibition: at the top concentration
# Source text: FLuc (firefly luciferase) is the prototypical bioluminescent reporter gene from Photinus pyralis.[1] The enzyme catalyzes the oxidation luciferin via luciferin-AMP to produce light. FLuc is used in cell-based reporter gene-based assays for screening small molecule chemical libraries. However, small molecule luciferase inhibitors present in most large chemical libraries are often enriched in the output of high throughput screens using this reporter sometimes complicating interpretation and candidate selection.
# RLuc is a bioluminescent reporter gene luciferase from Renilla reniformis, also known as the sea pansy. RLuc uses the luciferin substrate coelenterazine. RLuc is often used in combination with the nonhomologous luciferase FLuc (firefly luciferease) as a trasfection or pathway normalization control. Recently, non-homologous reporters have been described for high throughput screening 'coincidence' reporter gene strategies.
# 1. Fan F, Wood KV (2007) Bioluminescent assays for high-throughput screening. Assay Drug Dev Technol 5: 127-136.
# 2. Thorne N, Inglese J, Auld DS (2010) Illuminating insights into firefly luciferase and other bioluminescent reporters used in chemical biology. Chem Biol 17: 646-657.
# 3. […] Chem Biol 19: 1060-1072.
# 4. Michelini E, Cevenini L, Mezzanotte L, Coppa A, Roda A (2010) Cell-based assays: fuelling drug discovery. Anal Bioanal Chem 398: 227-238.
# 5. Cheng KC, Inglese J (2012) A coincidence reporter-gene system for high-throughput screening. Nat Methods 9: 937.
# Biochemical firefly luciferase enzyme assay
# NCGC Assay Protocol Summary:
# Reagents: 50mM Tris acetate, pH 7.5; 10mM Mg acetate; 10uM D-luciferin (Sigma #L9504); 10uM ATP; 0.01% Tween-20; 0.05% BSA; 10nM P. pyralis luciferase (Sigma #L9506)
# Control compounds used were two known firefly luciferase inhibitors (compounds (2) and (5) in Auld et al., 2010), and DMSO.
# Three microliters containing firefly luciferase substrates in buffer (final concentrations: 50mM Tris acetate, pH 7.5, 10mM Mg acetate, 0.01% Tween-20, 0.05% BSA, 10uM D-luciferin, and 10uM ATP) are dispensed into each well of a Greiner white, solid-bottom 1536-well format plate using a flying reagent dispenser (FRD). These assay plates were then treated with 23nL of compound or DMSO using a Kalypsys pin tool, which allows for delivery of a 7-point interplate titration of each compound to the assay plates (quantitative HTS), with final compound concentrations ranging from approximately 60uM to 300pM. One microliter of firefly luciferase in 50mM Tris-acetate buffer was then delivered by FRD to each well for a final enzyme concentration of 10nM. Luciferase activity was then measured using an Envision plate reader (PerkinElmer), with an average incubation time of 5 min.
# % is scaled to controls: 0 for no effect and ±100 for the full control effect; potency is read from the fitted curve at half-maximal effect.
Compound,"activity change, negative = inhibition",Potency
Nc1nc(-c2ccc(F)cc2)c(-c2ccc3ncccc3n2)s1,10.4%,
COc1ccc2ncn(-c3cc(OC(C)c4ccccc4Cl)c(C(N)=O)s3)c2c1 (stereo not given),2.04%,
CNC(=O)c1cccc(C#Cc2cncnc2Nc2ccc(OCc3cccc(F)c3)c(Cl)c2)c1,-14.8%,
CC1=C(C(=O)Nc2ccc3n[nH]c(C)c3c2)C(c2ccc(C(F)(F)F)cc2)CC(=O)N1 (stereo not given),-0.842%,
Cc1ccc(C(=O)NC2CCCCC2)cc1-c1ccc(C(=O)NCC2CC2)cc1,-11%,
COc1ccc2c(-c3ccnc(Nc4cccc(OC(F)(F)F)c4)n3)cnn2n1,6.14%,
COc1cc2ncn(-c3cc(OCc4ccccc4C(F)(F)F)c(C(=O)N(C)C)s3)c2cc1OC,6.24%,
Oc1[nH]c2ccccc2c1C=Nc1ccc(-n2cncn2)cc1,,18.3 µM (active)
c1cc(-c2cnn3nc(N4CCOCC4)ccc23)nc(NC2CC2)n1,,4.61 µM (active)
CCCN1CCCC(c2ccc(Nc3nc(Nc4cc(F)ccc4C(N)=O)c4cc[nH]c4n3)c(OC)c2)C1 (stereo not given),27.6%,
CN1CCN(Cc2ccc(-c3cc4ncnc(Nc5ccc(OCc6cccc(F)c6)c(Cl)c5)c4s3)o2)CC1,-3.12%,
COc1cccc(COc2cc(-n3cnc4ccccc43)sc2C(N)=O)c1,2.69%,
COc1cccc(-n2ncc3c(NN=Cc4ccc(C)cc4)ncnc32)c1,-8.95%,
CC(Oc1cc(-n2cnc3ccc(OCC4CCN(C)CC4)cc32)sc1C(N)=O)c1ccccc1Cl (stereo not given),8.04%,
CCn1c(-c2nonc2N)nc2c(C#CC(C)(C)O)ncc(OCC3CCNCC3)c21,6.19%,
CCn1c(-c2nonc2N)nc2cncc(C(=O)N3CCC(N)C3)c21 (stereo not given),3.05%,
Fc1ccc(-c2nn3ccccc3c2-c2ccncc2)cc1,,1.16 µM (active)
CCc1ccc(Oc2nccc(-c3c(-c4ccc(F)cc4)ncn3C3CCNCC3)n2)cc1,0.977%,
COc1ccc(-c2coc3ncnc(N)c23)cc1,0.905%,
CC(=O)Nc1cccc(C#Cc2cncnc2Nc2ccc(OCc3cccc(F)c3)c(Cl)c2)c1,-10.2%,

Compound,"activity change, negative = inhibition",Potency
c1ccc(Nc2ncc(-c3ccccc3)o2)cc1,,0.259 µM (active)
Cc1cc(O)cc(C)c1C=Cc1cncc(C(=O)OC(C)(C)C)c1,-0.255%,
CC1=C(C(=O)Nc2ccc3[nH]ncc3c2)C(c2ccc(Cl)c(Cl)c2)CC(=O)N1 (stereo not given),7.19%,
COc1ccc(-c2ccncc2)cc1C(N)=O,6.06%,
COc1ccccc1Nc1ncc(-c2ccccc2)o1,,1.03 µM (active)
COC(=O)c1ccc2c(c1)/C(=C/c1cc(Br)c(O)c(Br)c1)C(=O)N2,,20.6 µM (active)
Cc1nnc(-c2ccc(C)c(-c3ccc(C(=O)NCc4ccc(Cl)cc4)cc3)c2)o1,3.77%,
COC(=O)Nc1nc2ccc(S(=O)(=O)c3ccc(NC(=O)Nc4cc(C(F)(F)F)ccc4F)cc3)cc2[nH]1,5.29%,
COc1ccc(-c2nn3ncccc3c2-c2ccnc(Nc3ccc4c(c3)OCCO4)n2)cc1,-11%,
Clc1ccc(CNc2nccc(-c3cnn4ncccc34)n2)cc1,2.79%,
Fc1ccc(-c2c(-c3ccncc3)nc3n2CCS3)cc1,-5.47%,
Cn1cc(C=C2C(=O)Nc3cccnc32)c2ccccc21,,14.6 µM (active)
CCn1c(-c2nonc2N)nc2c(C#CC(C)(C)O)ncc(OC3CCNCC3)c21,-0.275%,
NC(=O)c1ccc2c(-c3ccnc(NCCCO)n3)c(-c3ccc(F)cc3)nn2c1,-9.6%,
CNC(=O)c1cncc(C=Cc2ccccc2Cl)c1,,9.19 µM (active)
Fc1ccc(-c2ncn(CCCN3CCOCC3)c2-c2ccncc2)cc1,-12.5%,
OCCCNc1nccc(-c2c(-c3ccc(F)cc3)nn3cc(C(F)(F)F)ccc23)n1,,32.6 µM (active)
CCn1c(-c2nonc2N)nc2ccc(F)cc21,12.3%,
Nc1nccc(-c2c(-c3ccc(F)cc3)ncn2C2CCNCC2)n1,13.5%,
COc1cc2ncn(-c3cc(OCc4cccs4)c(C(N)=O)s3)c2cc1OC,5.36%,
